Assay results reported in PubChem BioAssay (NCATS).
Inconclusive results are not listed. The source made the active and inactive calls. Calls follow the shape of the dose curve; as a rule, active = well fitted curve in the direction sought with a large enough effect; inconclusive = small, poorly fitted or top-dose-only effect, or another doubt; inactive = no such curve, though single readings can be large; an effect the other way counts as inactive or inconclusive.

Experiments:
[1] = qHTS of pediatric cancer cell lines to identify multiple opportunities for drug repurposing: Confirmatory screen for SJ-GBM2 cells (AID 1347116); conditions: SJ-GBM2 glioblastoma cells, viability; series mostly up to 45.9 µM; also: nearly all actives have a fitted effect of over 60% in size;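 as to activity change, negative = cytotoxic: plate controls were DMSO for no effect and bortezomib for full effect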
Method in brief: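 Viability measured as metabolically active cells via CellTiter-Glo luminescence following 48 hours of compound exposure, 11-point dilutions in confirmatory testing. 500-1,000 cells/well plated 5 hours before dosing; controls were DMSO and 2.3 µM bortezomib.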

[2] = qHTS of pediatric cancer cell lines to identify multiple opportunities for drug repurposing: Confirmatory screen for BT-37 cells (AID 1347117); conditions: BT-37 pediatric cancer cells, viability; series mostly up to 45.9 µM; also: nearly all actives have a fitted effect of over 55% in size;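 as to activity change, negative = cytotoxic: plate controls were DMSO for no effect and bortezomib for full effect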
Method in brief: (§1)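 Cells (500-1,000/well) rested 5 h, then received compounds for 48 h; metabolically active cells were measured by CellTiter-Glo luminescence. Final concentrations spanned up to 46 µM (MIPE, 11-point) or 0.59 nM-46 µM (NPC, 8-point) in primary screens, 11-point in follow-ups.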

[3] = qHTS of pediatric cancer cell lines to identify multiple opportunities for drug repurposing: Confirmatory screen for TC32 cells (AID 1347118); conditions: TC32 Ewing sarcoma cells viability qHTS;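 also: cells exposed to compound for 48 h before the read; nearly all actives have a fitted effect of over 65% in size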
Method in brief: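 Luminescent CellTiter-Glo read-out of metabolically active TC32 cells after 48 h compound exposure. Primary: MIPE 11-point, 0.78 nM–46 µM; NPC 8-point, 0.59 nM–46 µM. Confirmatory: 11-point dilutions.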

[4] = qHTS of pediatric cancer cell lines to identify multiple opportunities for drug repurposing: Confirmatory screen for MG 63 (6-TG R) cells (AID 1347119); conditions: MG-63 (6-TG resistant) osteosarcoma viability; series mostly up to 45.9 µM; also: nearly all actives have a fitted effect of over 55% in size;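 as to activity change, negative = cytotoxicity: plate controls were DMSO neutral control for no effect and bortezomib for full effect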
Method in brief: as §1

[5] = qHTS of pediatric cancer cell lines to identify multiple opportunities for drug repurposing: Confirmatory screen for U-2 OS cells (AID 1347122); conditions: U-2 OS osteosarcoma cell viability; series mostly up to 45.9 µM; also: nearly all actives have a fitted effect of over 65% in size;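 as to activity change, negative = cytotoxicity: plate controls were DMSO for no effect and bortezomib for full effect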
Method in brief: as §1

[6] = qHTS of pediatric cancer cell lines to identify multiple opportunities for drug repurposing: Confirmatory screen for Rh41 cells (AID 1347123); conditions: Rh41 rhabdomyosarcoma cells, viability/cytotoxicity qHTS; series mostly up to 45.9 µM; also: nearly all actives have a fitted effect of over 60% in size;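 as to activity change, negative = cytotoxic: plate controls were DMSO for no effect and bortezomib for full effect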
Method in brief: as §1

[7] = qHTS of pediatric cancer cell lines to identify multiple opportunities for drug repurposing: Confirmatory screen for Rh18 cells (AID 1347125); conditions: Rh18 rhabdomyosarcoma cells, viability; series mostly up to 45.9 µM; also: nearly all actives have a fitted effect of over 55% in size; as to activity change, negative = cytotoxic: % is scaled to controls: 0 for no effect and ±100 for the full control effect
Method in brief: as §1

[8] = qHTS of pediatric cancer cell lines to identify multiple opportunities for drug repurposing: Confirmatory screen for NB-EBc1 cells (AID 1347115); conditions: NB-EBc1 neuroblastoma cells, viability (cytotoxicity); series mostly up to 45.9 µM;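 also: cells exposed to compound for 48 h before the viability read; nearly all actives have a fitted effect of over 45% in size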; as to activity change, negative = cytotoxic: % is scaled to controls: 0 for no effect and ±100 for the full control effect
Text: (§2) Drug repurposing or repositioning has been offered as a strategy for drug development in oncology programs. This approach has special potential for childhood cancers and other rare or orphan diseases, where the expected return on new drug development has been a disincentive to pharmaceuticals.
(§3) In this project we exploit the poly-pharmacology of drugs to discover new indications via phenotypic screening of a panel of 19 well-characterized cell lines derived from solid tumors seen in children and adolescents. The goal is to identify approved drugs with previously unrecognized anticancer properties that has the potential to reveal new mechanisms and biological processes involved in carcinogenesis or drug resistance. We employed a titration-based paradigm (quantitative high-throughput screening or qHTS), where all compounds were tested at multiple concentrations for their effect on cell viability. Concentration-response curves (CRCs) were derived directly from the primary screen, and both potency and efficacy values were used to identify compounds with robust bioactivity profiles. We screened the NIH Chemical Genomics Center (NCGC) Pharmaceutical Collection (NPC) and Mechanism Interrogation Plate (MIPE) small molecule collections of approved and investigational compounds against these cell lines; and measured metabolically active cells after 48 hours of compound treatment as a proxy for cell viability.
(§4) Assay Submitter: Nathalia J. Martinez, National Center for Advancing Translational Sciences, National Institutes of Health, Rockville, MD, USA; email: natalia.martinez@nih.gov
(§5) [1] Shen, M et al. Quantitative high-throughput phenotypic screening of pediatric cancer cell lines identifies multiple opportunities for drug repurposing. Oncotarget 2017 Dec 19;9(4):4758-4772. PMID 29435139.
(§6) The cells were obtained from University of North Carolina (UNC), Pediatric Preclinical Testing Program (PPT), and Coriell Institute (CI).
(§7) qHTS cell viability assay:
Cells were assayed in growth media at a density of 500-1,000 cells/well. Five microliters of cells were dispensed into 1,536-well, white, solid-bottom, TC-treated plates (Greiner Bio One) using a multidrop dispenser and incubated at 37 degrees C, 5% CO2, under a humidified atmosphere for 5 hours. Twenty-three nanoliters of compounds and controls (neutral control DMSO or positive control bortezomib at final concentration of 2.3 µM) were subsequently transferred by Kalypsys pintool. For primary screens, the MIPE collection was tested at 11-point dilutions (final concentrations range from 0.78 nM to 46 µM) and the NPC collection at 8-point dilutions (final concentrations range from 0.59 nM to 46 µM). Compounds tested in follow-up screens were assayed at 11-point dilutions. Cells were incubated for 48 hours, followed by addition of 3 µL of CellTiter-Glo (Promega). After a 15 min incubation at room temperature, samples were analyzed for luminescence intensity using a ViewLux High-throughput CCD imager equipped with clear filters.

[9] = qHTS of pediatric cancer cell lines to identify multiple opportunities for drug repurposing: Confirmatory screen for control Hh wild type fibroblast cells (AID 1347121); conditions: viability qHTS; series mostly up to 45.9 µM; also: nearly all actives have a fitted effect of over 70% in size
Text: as §2, §3, §4, §5, §6, §7
Cells were assayed in growth media at a density of 500-1,000 cells/well. Five microliters of cells were dispensed into 1,536-well, white, solid-bottom, TC-treated plates (Greiner Bio One) using a multidrop dispenser and incubated at 37 degrees C, 5% CO2, under a humidified atmosphere for 5 hours. Twenty-three nanoliters of compounds and controls (neutral control DMSO or positive control bortezomib at final concentration of 2.3 µM) were subsequently transferred by Kalypsys pintool. […] After a 15 min incubation at room temperature, samples were analyzed for luminescence intensity using a ViewLux High-throughput CCD imager equipped with clear filters.

[10] = qHTS of pediatric cancer cell lines to identify multiple opportunities for drug repurposing: Confirmatory screen for RD cells (AID 1347124); conditions: RD rhabdomyosarcoma cell viability; series mostly up to 45.9 µM;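 also: cells exposed to compound for 48 h before viability readout; nearly all actives have a fitted effect of over 65% in size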; as to activity change, negative = cytotoxic: % is scaled to controls: 0 for no effect and ±100 for the full control effect
Method in brief: as §1
Potency is read from the fitted curve at half-maximal effect.

CN/C(=C\[N+](=O)[O-])NCCSCc1ccc(CN(C)C)o1
active: Potency [3] 10.4 µM
inactive: Potency [1] | Potency [2] | Potency [4] | Potency [5] | Potency [6] | Potency [7]

CN1C[C@H](C(=O)N[C@]2(C)O[C@@]3(O)[C@@H]4CCCN4C(=O)[C@H](Cc4ccccc4)N3C2=O)C[C@@H]2c3cccc4[nH]cc(c34)C[C@H]21
inactive: Potency [8] | Potency [2] | Potency [4] | Potency [9] | Potency [5] | Potency [10] | Potency [7]
active: Potency [6] 3.29 µM

C[C@]12C=CC(=O)C=C1CC[C@H]1[C@@H]3C[C@@H](O)[C@](O)(C(=O)CO)[C@@]3(C)C[C@H](O)[C@@]12F
active: Potency [2] 9.27 µM | Potency [3] 6.57 µM | Potency [10] 7.37 µM | Potency [7] 9.27 µM
inactive: Potency [8]

C[C@]12CC[C@@H]3c4ccc(O)cc4C[C@@H](CCCCCCCCCS(=O)CCCC(F)(F)C(F)(F)F)[C@H]3[C@@H]1CC[C@@H]2O (some centres undefined)
inactive: Potency [8] | Potency [1] | Potency [2] | Potency [10] | Potency [7]
active: Potency [3] 8.27 µM | Potency [6] 8.27 µM

C[n+]1cc2c3c(ccc2c2ccc4cc5c(cc4c21)OCO5)OCO3
active: Potency [8] 3.23 µM | Potency [1] 3.62 µM | Potency [2] 1.44 µM | Potency [3] 1.15 µM | Potency [4] 1.62 µM | Potency [9] 4.56 µM | Potency [5] 1.44 µM | Potency [6] 2.29 µM | Potency [10] 1.82 µM | Potency [7] 1.62 µM

Nc1nc(N)c2nc(-c3ccccc3)c(N)nc2n1
active: Potency [1] 9.27 µM | Potency [3] 3.69 µM
inactive: Potency [9] | Potency [6] | Potency [10] | Potency [7]

NCCCNCCSP(=O)(O)O
inactive: activity change, negative = cytotoxic [8] 10.1% [at 9.58 µM] | activity change, negative = cytotoxic [2] 0.812% [at 9.58 µM] | activity change, negative = cytotoxicity [4] 6.09% [at 9.58 µM] | activity, negative = cytotoxic [9] 0.865% [at 9.58 µM] | activity change, negative = cytotoxic [7] 1.32% [at 9.58 µM]
active: Potency [1] 0.215 µM
